# Data taken from PubChem BioAssay AID624416 (The Scripps Research Institute Molecular Screening Center, 2012).
# Among all 360,000 compounds or so, about 1,500 (0.42%) were called active. This excerpt belongs to a sample that is enriched for actives. A number with no mark means an inactive call. No stated cut-off is given here; in the data, active means inhibition above about 8.5%; inactive means the rest.
# System: HIV-1 gp120 / PG9 antibody interaction
# Assay: binders of HIV-1 gp120 antibody PG9, primary screen, biochemical, TR-FRET (AID 624416)
# Conditions: TR-FRET gp120-PG9 antibody binding; at 6.7 µM; active compounds read high
row,Structure (SMILES),inhibition
1,CCN(CC)C(=O)c1ccc(NC(=O)c2sccc2-c2ccccc2)cc1,9.48% (active)
2,COc1ccc(C2C=C(C)Oc3c2c(=O)oc2ccccc32)cc1OC (stereo not given),0.19%
3,N#CC1=C(N)Oc2c(c(=O)oc3ccccc23)C1c1ccccc1OC(=O)c1cccs1 (stereo not given),11% (active)
4,CN1CCN(Cc2ccccc2C(F)(F)F)CC1,1.87%
5,CCNc1nc2[nH]c(=O)c3c(c2s1)OC(N)=C(C#N)C3c1cccs1 (stereo not given),-1.83%
6,O=C1NC(=O)C(CCc2ccccn2)(Cc2cccc(Cl)c2Cl)C(=O)N1c1ccc(Br)cc1 (stereo not given),-0.96%
7,Cc1cc2ccccn2c1C(C[N+](=O)[O-])c1c(F)cccc1Cl (stereo not given),1.04%
8,C[C@]12CCCCC1=CC(=O)C1C2CC[C@@]2(C)C1C[C@@H](F)[C@@H]2O (stereo not given in full),0.27%
9,CCN(CC)C(=O)c1ccc(NC(=O)c2cc(-n3cnnc3)ccc2Cl)cc1,-0.62%
10,CC(=O)Nc1ccc(C(=O)C(Cc2ccccc2)N(C)C)cc1 (stereo not given),-2.82%
